# Laboratory results taken from PubChem BioAssay (NCATS).
# Inconclusive results are not listed. Entries that show only a call come without a potency. Calls of active or inactive are those of the source. The call rests on the fitted dose curve; in most records, active means well fitted inhibition curve with a large enough effect in the repeat runs; inconclusive means weak or mixed curves; inactive means no such curve, though single readings can be large or run the other way.
# Target: Cytochrome P450 2C9 (Homo sapiens) (UniProt P11712)
# Sequence (P11712 whole entry, looked up): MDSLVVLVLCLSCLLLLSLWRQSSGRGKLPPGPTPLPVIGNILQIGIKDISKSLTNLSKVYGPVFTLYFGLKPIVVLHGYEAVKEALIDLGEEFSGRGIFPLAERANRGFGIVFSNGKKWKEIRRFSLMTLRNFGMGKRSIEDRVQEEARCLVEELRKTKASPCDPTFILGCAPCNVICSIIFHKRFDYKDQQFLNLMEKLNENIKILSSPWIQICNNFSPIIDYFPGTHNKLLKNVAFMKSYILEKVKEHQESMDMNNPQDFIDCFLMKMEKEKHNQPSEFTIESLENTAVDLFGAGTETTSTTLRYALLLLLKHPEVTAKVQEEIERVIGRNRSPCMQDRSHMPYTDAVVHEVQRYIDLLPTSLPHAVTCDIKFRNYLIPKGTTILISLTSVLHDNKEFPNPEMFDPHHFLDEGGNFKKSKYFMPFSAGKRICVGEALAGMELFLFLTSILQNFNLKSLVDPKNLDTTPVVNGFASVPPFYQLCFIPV
# Assay: Cytochrome P450 family 2 subfamily C member 9 (CYP2C9) small molecule antagonists: luciferase biochemical (cell-free) qHTS assay (AID 1645842); further: nearly all actives have a fitted effect of over 55% in size
# Conditions: P450-Glo CYP2C9 enzyme assay, luciferin luminescence; series mostly up to 57.4 µM
# Description: National Center for Advancing Translational Sciences [NCATS] Assay Overview: Cytochrome P450 (CYP) enzymes are membrane-bound hemeproteins that play a key role in metabolism of drugs and xenobiotics. Assaying the effect of chemicals on CYP isozymes is useful to minimize the adverse drug reactions and toxicities in drug development process. Chemical compounds were tested for their effect on CYP enzyme activities by using P450-Glo (TM) screening systems (Promega Corporation, Madison, WI). These systems provide a luminescent method containing proluciferin substrates and are converted to luciferin products by CYP isozymes. The luciferin products formed are detected with a luciferin detection reagent, and the amount of light produced is proportional to CYP activity. P450-Glo (TM) CYP2C9 screening system (Catalog. No. V9790) was used to detect the compounds that interfere in CYP2C9 activity.
# Assay Protocol Summary: Two ul of enzyme-substrate mix supplemented with 0.4% Bovine Serum Albumin was dispensed into medium binding white/solid 1536-well plates (Greiner Bio-One North America Inc., Monroe, NC) using a Flying Reagent Dispenser (FRD, Aurora Discovery, San Diego, CA). […] The assay plates were incubated at room temperature for 10 min. Then 2 ul of NADPH regeneration solution was added to each well of the assay plates using an FRD and incubated at 37C for 1 h. The reaction was stopped by adding 4 ul of detection reagent using an FRD and after 20 min incubation at room temperature, the luminescence signal was measured using a ViewLux plate reader (Perkin Elmer, Shelton, CT). Data were expressed as relative luminescence units.
# Potency means the concentration at half of the fitted maximal effect.
Compound,Potency,"activity change, negative = inhibition"
COCCCOc1cc(C[C@@H](C[C@H](N)[C@@H](O)C[C@H](C(=O)NCC(C)(C)C(N)=O)C(C)C)C(C)C)ccc1OC,inactive,–
CN1CCN(c2c(F)cc3c(=O)c(C(=O)O)cn(CCF)c3c2F)CC1,inactive,–
O=C(O)c1cc(=O)[nH]c(=O)[nH]1,inactive,–
C[C@@H]1CN(c2c(F)c(N)c3c(=O)c(C(=O)O)cn(C4CC4)c3c2F)C[C@H](C)N1,inactive,–
CCn1cc(C(=O)O)c(=O)c2cc(F)c(N3CCNCC3)nc21,inactive,–
CCCOc1ccc(C(=O)OCCN(CC)CC)cc1N,inactive,–
CN(CCOc1ccc(CC2SC(=O)NC2=O)cc1)c1ccccn1 (stereo not given),inactive,–
CC(C)(C#N)c1cc(Cn2cncn2)cc(C(C)(C)C#N)c1,6.17 µM (active),–
COc1ccccc1OCC(O)COC(N)=O (stereo not given),inactive,–
Cc1noc(NS(=O)(=O)c2ccc(N)cc2)c1C,inactive,–
CC(C)OC(=O)OCOP(=O)(CO[C@H](C)Cn1cnc2c(N)ncnc21)OCOC(=O)OC(C)C,inactive,–
N[C@@H](C(=O)N[C@@H]1C(=O)N2C(C(=O)O)=C(Cl)CS[C@H]12)c1ccccc1,–,11.4% [at 11.5 µM] (inactive)
CCN(CC)CCn1c(=O)c(Cc2ccc(OC)cc2)nc2ccccc21,inactive,–
Nc1nc(F)nc2c1ncn2[C@@H]1O[C@H](CO)[C@@H](O)[C@@H]1O,inactive,–
CCCc1cc(C(N)=S)ccn1,inactive,–
CC(C)C[C@H](NC(=O)[C@H](CCc1ccccc1)NC(=O)CN1CCOCC1)C(=O)N[C@@H](Cc1ccccc1)C(=O)N[C@@H](CC(C)C)C(=O)[C@@]1(C)CO1,inactive,–
C[C@@H](CN1CC(=O)NC(=O)C1)N1CC(=O)NC(=O)C1,inactive,–
CCN[C@H]1C[C@H](C)S(=O)(=O)c2sc(S(N)(=O)=O)cc21,inactive,–
Cc1nnc(C(=O)NC(C)(C)c2nc(C(=O)NCc3ccc(F)cc3)c(O)c(=O)n2C)o1,inactive,–
O=C(O)CCn1c2c(c3ccccc31)C[C@H](NS(=O)(=O)c1ccc(F)cc1)CC2,17.4 µM (active),–

Compound,Potency,"activity change, negative = inhibition"
COc1ncnc(NS(=O)(=O)c2ccc(N)cc2)c1OC,inactive,–
O=C(O)c1ccc(-n2nc(-c3ccccc3O)nc2-c2ccccc2O)cc1,inactive,–
CCCN[C@H]1CCc2nc(N)sc2C1,inactive,–
O=P(O)(O)C(O)(Cc1cccnc1)P(=O)(O)O,inactive,–
COC(=O)Nc1nc2ccc(C(=O)c3ccccc3)cc2[nH]1,inactive,–
CCN(CC)CC#CCOC(=O)C(O)(c1ccccc1)C1CCCCC1 (stereo not given),7.56 µM (active),–
Nc1nc(N)nc(-c2cc(Cl)ccc2Cl)n1,inactive,–
O=C(O)CSCC(=O)NC1CCSC1=O (stereo not given),inactive,–
Cc1cccc(N(C)C(=S)Oc2ccc3ccccc3c2)c1,11 µM (active),–
CCn1cc(C(=O)O)c(=O)c2cc(F)c(N3CCNCC3)cc21,inactive,–
CN(C)CCc1c[nH]c2ccc(CS(=O)(=O)N3CCCC3)cc12,inactive,–
O[C@@H](CNC[C@H](O)[C@H]1CCc2cc(F)ccc2O1)[C@@H]1CCc2cc(F)ccc2O1,inactive,–
CN1CCN(c2c(F)cc3c(=O)c(C(=O)O)cn4c3c2OCN4C)CC1,inactive,–
O=NN(CCCl)C(=O)NC1CCCCC1,inactive,–
Nc1ccc(S(=O)(=O)Nc2ccccn2)cc1,inactive,–
COc1c(N2CCNC(C)C2)c(F)cc2c(=O)c(C(=O)O)cn(C3CC3)c12 (stereo not given),inactive,–
CCOC(=O)[C@H](CCc1ccccc1)N[C@H]1CCc2ccccc2N(CC(=O)O)C1=O,4.9 µM (active),–
C[C@@H]1C[C@H]2[C@@H]3CCC4=CC(=O)C=C[C@]4(C)[C@@]3(Cl)[C@@H](O)C[C@]2(C)[C@@]1(OC(=O)c1ccco1)C(=O)CCl,4.36 µM (active),–
NC1(c2ccc(-c3nc4ccn5c(=O)[nH]nc5c4cc3-c3ccccc3)cc2)CCC1,inactive,–
CS(=O)(=O)c1ccc([C@@H](O)[C@@H](CO)NC(=O)C(Cl)Cl)cc1,inactive,–
